# Laboratory results as given in PubChem BioAssay (NCI).
# About 83,000 compounds went through this panel and 20% of them were active in at least one assay; those are over-represented in the sample as a whole.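 Testing used 96-well plates and a 48-hour single-concentration exposure. Example: -40 means 40% of the starting cells died.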 A number with no mark means an inactive call. Activity calls are given as the source filed them. Rule for the calls: active = growth percent below 10; inactive = the rest.
# How the values were obtained:
# Assay in all cases: NCI-60 one-dose screen, 48 h (100 = growth as untreated, 0 = no growth, -100 = all killed)
# Conditions in all cases: 10 µM unless noted
# NCI-H23 lung = test system: NCI-H23 lung
# NCI-H226 lung = test system: NCI-H226 lung
# HOP-62 NSCLC = test system: HOP-62 NSCLC
# NCI-H460 lung = test system: NCI-H460 lung
# HOP-92 NSCLC = test system: HOP-92 NSCLC
# NCI-H522 lung = test system: NCI-H522 lung
# A549/ATCC NSCLC = test system: A549/ATCC NSCLC
# 786-0 renal = test system: 786-0 renal
# COLO 205 colon = test system: COLO 205 colon
# NCI-H322M lung = test system: NCI-H322M lung
SMILES,growth (NCI-H23 lung) [%],growth (NCI-H226 lung),growth (HOP-62 NSCLC) [%],growth (NCI-H460 lung),growth (HOP-92 NSCLC) [%],growth (NCI-H522 lung),growth (A549/ATCC NSCLC) [%],growth (786-0 renal),growth (COLO 205 colon),growth (NCI-H322M lung) [%]
CC(=O)C[n+]1ccc(C)cc1Sc1ccccc1C,91,107%,99.1,104%,94.9,98.1%,112,93.5%,116%,–
CC1=CC(=Nc2ccc(N(C)C)cc2)C=C(C)C1=O,66.2,83.5%,86,102%,48.6,94.4%,77.9,95%,-14.5% (active),–
COC1OC(C(O)C(O)CO)C(O)C(O)C1O (stereo not drawn),106,93.4%,88.5,106%,101,111%,97.3,–,111%,–
CC(=O)OC(C)c1cccc(C#N)c1 (stereo not drawn),103,94.7%,94.8,108%,91.3,103%,98.6,104%,113%,–
C(=C\c1ccncc1)/c1ccncc1,98.7,96.4%,101,107%,87.9,5.51% (active),96.5,107%,115%,–
CCCCOC(=O)c1ccccc1O,108,105%,110,113%,111,–,113,109%,115%,–
Cc1cc(CO)c(O)c(CO)c1,121,–,107,107%,96.4,84.4%,103,107%,114%,98.7
Cn1c2ccccc2c2nnc(NCCCCO)nc21,84.3,83.9%,81.6,100%,84.1,95.3%,92.6,98.8%,103%,–
Cc1ccc2nc(N)nnc2c1,94.6,103%,105,112%,71.9,–,109,98.4%,141%,–
CCCCCCCCCCCCCC/C=C\C(CC(=O)O)C(=O)O (stereo not drawn),108,109%,105,106%,106,107%,103,103%,97.7%,–
NC(=O)NCCO,98.9,95%,102,104%,111,95.2%,93,107%,116%,–
Cc1cc(C(=O)NN)c(C#N)c(=O)[nH]1,100,99.1%,97,97.2%,87.2,89.8%,101,107%,94.1%,–
C1Cc2onc(-c3noc4c3CCC4)c2C1,105,120%,103,137%,108,–,104,106%,115%,–
O=C(O)c1ccc([N+](=O)[O-])cc1S(=O)(=O)O,104,104%,107,105%,119,101%,97.2,102%,112%,–
O=C1C=C(c2ccccc2)C(O)(c2ccccc2)C1 (stereo not drawn),99.1,101%,101,110%,163,94%,93.4,99.1%,104%,–
CC(=O)c1cccs1,93.8,98.8%,83.8,104%,90.8,89.3%,92,95.1%,116%,–
CCC(=O)Oc1c(C)cc(O)c2ccccc12,83.5,86.8%,79.5,95.6%,79.5,84.5%,93.4,84.7%,110%,–
CCOC(=O)N[C@H]1CCc2cc(OC)c(OC)c(OC)c2-c2ccc(SC)c(=O)cc21,27.4,-7.68% (active),30.1,2.01% (active),29.4,-8.99% (active),17.3,15.6%,-4.99% (active),–
NNC(=O)CCCCl,97.7,98.7%,107,111%,137,104%,100,108%,118%,–
Nc1cc2ccccc2c(O)c1O,54,81.2%,76.9,86.9%,83.9,45.3%,96.9,-32.2% (active),56.5%,–
COC(c1ccc2c(c1)OCO2)C(C)Br (stereo not drawn),95.2,93.1%,82.8,104%,74.9,84.6%,94,112%,94.5%,–
CC(C)N(CCCC#N)C(C)C,104,–,98.6,105%,85.8,108%,93.9,100%,110%,104
O=c1cc(Cl)nc2ccccn12,98.8,–,103,106%,94,99.7%,107,108%,127%,107
C=CC(=O)OC1CCC(C(C)(C)CC)CC1 (stereo not drawn),108,–,103,105%,115,100%,109,105%,105%,110
O=C(c1ccc(Cl)cc1)N1CCCCC1,95.6,–,96.7,101%,97.4,93.6%,95.4,102%,104%,106
c1ccc2[nH]c(Cc3nc4ccccc4[nH]3)nc2c1,107,–,99.2,111%,85,103%,103,117%,105%,93.1
NNc1ncnc2nc[nH]c12,85.2,–,40.7,50.4%,86.9,-15.7% (active),31.5,43.2%,52.5%,50.5
OCc1cccnc1,100,–,99.8,103%,98.4,108%,92.2,107%,107%,106
